Bioassay records from PubChem.
An excerpt weighted towards active compounds, which were near 1.2% of everything screened.
CIT2 TOR yeast = alters CIT2-GFP fluorescence in TOR pathway yeast screen. AID 2029. GFP response vs DMSO, % at 10 µM. actives 0.065% (n = 320,000). S. cerevisiae CIT2-GFP strain, flow cytometry, 3 h; 100 means same as DMSO wells;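 active = GFP response relative to DMSO above a set limit, near the screen mean plus 3 SD, cut at about 150% in these data; inconclusive = Fewer than 70 cells measured for a yeast strain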;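 note: ratio of well median GFP fluorescence to mean of DMSO wells on the plate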
AGP1 TOR yeast = alters AGP1-GFP fluorescence in TOR pathway yeast screen. AID 2066. GFP response vs DMSO, % at 10 µM. actives 0.02% (n = 320,000). S. cerevisiae AGP1-GFP multiplex flow cytometry, 3 h; GFP as percent of DMSO wells;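 active = GFP response relative to DMSO above a set limit, near screen average plus 3 SD, cut at about 150% in these data; inconclusive = fewer than 70 cells counted for the yeast strain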;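 note: median GFP channel fluorescence of the gated AGP1 strain per well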
DSG3 Ab inh = human desmoglein-3 autoantibody binding inhibition; P32926; DSG3-coupled beads, scFv-anti-DSG3-GFP binding, flow cytometry; active compounds read low; binding (percent of control), % at 10 µM; actives 0.48% (n = 310,000); AID 588358;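 active = binding more than 3 SD below its plate's average and above zero; inconclusive = below that plate limit but binding exactly zero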;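 note: hits lower antibody fragment binding to DSG3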
MEP2 TOR yeast = modulators of TOR pathway MEP2-GFP in S. cerevisiae; S. cerevisiae MEP2-GFP strain, flow cytometry GFP, 3 h; 100% = DMSO control level; GFP response vs DMSO, % at 10 µM; actives 0.51% (n = 330,000); AID 2016;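 active = GFP response versus DMSO above a set limit, roughly screen mean plus 3 SD, cut at about 180% in these data; inconclusive = fewer than 70 cells counted for a yeast strain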;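 note: median GFP fluorescence of the barcode-gated MEP2-GFP cells per well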
RPL19A TOR yeast = modulators of TOR pathway RPL19A-GFP in S. cerevisiae; percent response vs DMSO, % at 10 µM; actives 0.3% (n = 330,000); S. cerevisiae RPL19A-GFP strain, flow cytometry, 3 h; active compounds read low;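 active = percent response vs DMSO below 50%; inconclusive = fewer than 70 events counted for the yeast strain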;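 note: median channel GFP fluorescence of the barcoded RPL19A-GFP strain; lower means less RPL19A-GFP as with rapamycin TOR inhibition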
LAP4-GFP MLPCN = alters LAP4-GFP fluorescence in TOR pathway yeast screen; S. cerevisiae LAP4-GFP multiplex, flow cytometry GFP, 3 h; median GFP as percent of DMSO wells; actives 0.34% (n = 320,000); GFP response vs DMSO, % at 10 µM;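 active = GFP response vs DMSO above a set limit, about the screen mean plus 3 SD, cut at about 150% in these data; inconclusive = under 70 cell events counted for the yeast strain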
Numbers stand for hits; . = inactive; ? = inconclusive; / = no result given; [ ] = another dose, or the depositor's remark.

SMILES | CIT2 TOR yeast | AGP1 TOR yeast | DSG3 Ab inh | MEP2 TOR yeast | RPL19A TOR yeast | LAP4-GFP MLPCN
CC(C)n1nc(C(=O)Nc2cccc(S(=O)(=O)NCc3ccco3)c2)c2ccccc2c1=O | . | . | . | . | . | .
O=C(Nc1cccc(-c2ccc(N3CCCCC3)nn2)c1)C(F)(F)F | ? | . | . | 551[may fluoresce violet] | . | .
CC(=O)Nc1ccc(S(=O)(=O)N2CCN(C)CC2)cc1 | ? | . | . | 210[may fluoresce violet] | . | .
CC(NC(=O)c1cc2c(=O)n3ccccc3nc2n(CC2CCCO2)c1=N)c1ccccc1 (configuration not stated) | ? | ? | . | 207[may fluoresce violet] | 29[may fluoresce violet] | .
CC(C(=O)OCC(=O)Nc1ccccc1OC(F)F)N1C(=O)C2CC=CCC2C1=O (configuration not stated) | / | / | . | / | / | /
CCOC(=O)Cn1c(=NC(=O)c2cccs2)sc2cc(C(=O)OC)ccc21 | . | . | 18 | . | . | .
CCOc1cccc(/C=C2\NC(=S)N(c3ccccc3)C2=O)c1O | ? | ? | . | 424[may fluoresce violet] | 18[may fluoresce violet] | .
Cc1ccc(-n2nc(C)c3c(C)c(CCC(=O)O)c(C)nc32)cc1C | . | . | . | . | . | .
Cc1cccn2c(=O)c3cc(C(=O)NCCC4=CCCCC4)n(C)c3nc12 | ? | ? | . | . | 30[may fluoresce violet] | .
O=Cc1cc(-c2ccccc2)[nH]c1-c1ccccc1 | . | . | . | . | . | .
CC(C)(C)C(=O)NCC12C=CC(O1)C1C(=O)N(c3ccccc3)C(=O)C12 (configuration not stated) | . | . | . | . | . | .
S=c1[nH]nc(-c2ccccn2)n1/N=C/c1ccc(Br)s1 | . | . | 65 | . | . | .
Cc1nc2ccccc2nc1OCC(=O)Nc1ccc2ccccc2c1 | . | . | 65 | . | . | .
COC(=O)C(Cc1ccc(O)cc1)NC(=O)CCc1ccco1 (configuration not stated) | ? | ? | . | ? | 18[may fluoresce violet] | ?
CS(=O)(=O)N(CCc1ccccc1)CC(=O)N1CCCC1 | ? | ? | . | ? | 43[may fluoresce violet] | ?
Cc1cc(C)nc(/N=C(\N)C2=C(O)CC(C)(C)CC2=O)n1 | / | . | . | . | . | .
COc1cccc2cc(C(=O)N3CCN(C(=O)c4ccco4)CC3)c(=O)oc12 | . | . | . | . | . | .
Nc1cc(=O)[nH]c(SCc2ccc(Cl)cc2)n1 | . | . | / | . | . | .
CCN(CC)CC(=O)NCc1cc(-c2ccc(OC)cc2)no1 | . | . | / | . | . | .
COC(=O)C(Cc1ccc(O)cc1)NC(=O)c1ccc2c(c1)OCCO2 (configuration not stated) | ? | ? | / | 237[may fluoresce violet] | 39[may fluoresce violet] | .
Cc1cccc(NC(=O)CS(=O)(=O)c2cn(CC(=O)N3CCOCC3)c3ccccc23)c1 | ? | ? | . | 187[may fluoresce violet] | 43[may fluoresce violet] | .
O=C(COc1ccc(S(=O)(=O)N2CCCCC2)cc1)NCc1ccncc1 | . | . | 61 | . | . | .
Cc1ccc(Sc2ccc(NC(=O)c3ccc(S(C)(=O)=O)cc3Cl)cc2)cc1 | . | . | -16 | . | . | .
O=C(COc1ccccc1)Nc1cc(Cl)ccc1Cl | . | . | 80 | . | . | .
CNc1cc(CSC)nc(SCc2ccc(Cl)cc2Cl)n1 | . | . | . | . | . | 164
SMILES | CIT2 TOR yeast | AGP1 TOR yeast | DSG3 Ab inh | MEP2 TOR yeast | RPL19A TOR yeast | LAP4-GFP MLPCN
O=C(Cc1ccc(O)cc1)NC1CCCCCC1 | ? | ? | / | ? | 42[may fluoresce violet] | ?
Cc1ccc(C(=O)Nc2nnc(S(=O)(=O)N3CCN(c4ccc(F)cc4)CC3)s2)cc1 | . | . | . | . | . | .
COCCNC(=O)C(c1ccc(C)cc1)N(Cc1ccco1)C(=O)CCC(=O)Nc1ccccn1 (configuration not stated) | ? | . | . | 210[may fluoresce violet] | . | .
O=C(N/N=C/c1ccc2ncccc2c1)c1cc(-c2cccs2)nc2ccccc12 | . | . | 70 | . | . | .
COc1ccc(Nc2cc(C)nc(NCc3ccccc3)n2)cc1 | . | . | . | . | . | .
CCOc1ccccc1NC1=C(Cl)C(=O)N(c2ccc(OC)cc2)C1=O | . | . | . | . | . | .
O=C(Nc1ccc2oc(-c3cccnc3)nc2c1)c1cc2ccccc2o1 | . | . | . | . | . | .
CC(=O)C1=C(O)C(=O)N(CCC(=O)O)C1c1cccc(F)c1 (configuration not stated) | ? | . | . | 200[may fluoresce violet] | . | .
Cc1ccc(C2(C)NC(=O)N(CC(=O)N3CCN(S(=O)(=O)c4ccc(Cl)s4)CC3)C2=O)cc1 (configuration not stated) | . | . | . | . | . | .
CN(c1ccccc1)c1nc(N)c([N+](=O)[O-])c(Nc2cccc(F)c2)n1 | . | . | . | . | . | .
N=c1n(CCN2CCCCC2)c2ccccc2n1CC(=O)c1ccc(Cl)c(Cl)c1 | . | . | . | . | . | 168
Cc1cccc(C)c1OCC(=O)NCc1ccccc1 | ? | ? | ? | 277[may fluoresce violet] | 42[may fluoresce violet] | .
Cc1ccc(S(=O)(=O)O/N=C2\CCCc3ccccc32)cc1 | . | . | . | . | . | .
CCC(CC)c1nnc(NC(=O)c2c(C)nn(Cc3ccccc3Cl)c2C)s1 | . | . | 53 | . | . | .
COc1ccc(C(=O)Nn2c(C)nc3ccccc3c2=O)cc1Br | . | . | 72 | . | . | .
O=C(CSc1ccc(-c2ccc(F)cc2)nn1)N1CCN(c2ccccc2)CC1 | . | . | 84 | . | . | .
CCOc1ccc(CN2CCC(n3nccc3NC(=O)c3ccccc3OC)CC2)cc1 | . | . | . | . | . | .
COc1c(C)cccc1C(=O)Nc1ccc(N2CCOCC2)c(Cl)c1 | . | / | . | . | . | .
CC(=O)C1C(=O)CC(C)(O)C(C(C)=O)C1c1ccc(N(C)C)cc1 (configuration not stated) | . | . | / | . | . | .
COc1ccc(CN(C)C(=O)CCCNC(=O)c2ccc(Cl)cc2)cc1 | . | . | . | . | . | .
CN1CCN(S(=O)(=O)c2ccc3ccccc3c2)CC1 | . | . | . | . | . | .
CCCCNC(=O)c1cc2c(=O)n3cccc(C)c3nc2n(Cc2ccncc2)c1=N | . | . | . | . | 35 | .
Cc1ccc(-n2nnnc2SCC(=O)NCC2CCCO2)cc1C (configuration not stated) | / | / | . | / | / | /
CC(=O)Oc1c(C)cc(Cl)cc1C(=O)Nc1ccc([N+](=O)[O-])cc1Cl | 153 | . | . | . | . | .
S=c1[nH]nc(-c2ccccn2)n1/N=C/c1ccc(Cl)c(Cl)c1 | . | . | . | . | . | .
